Experimental data reported in a collection of fitness landscapes (doi:10.1016/j.celrep.2020.107928).
The full ranking holds about 81,000 sequences; the median of “one-hybrid fitness for binding parS DNA” is about -0.17, and the highest 2% start at about 0.51. For the sample, the highest values were picked, then their nearest neighbours and some sequences at random.

B1: Caulobacter ParB omega fusion; a variant is named by its letters at X, in order, B8GW30 (parent)
chain: MESVVVGEPGMSEGRRGLGRGLSALLGEVDAAPAQAPGEQLGGSREAPIEILQRNPDQPRRTFREEDLEDLSNSIREKGVLQPILVRPSPDTAGEYQIVAGERAWRAAQRAGLKTVPIMVRELDDLAVLEIGIIENVQRADLNVLEEALSYKVLMEKFERTQENIAQTIGKSXSHVANXMRLLXLPDEVQSYLVSGELTAXHARAIAAAADPVALAKQIIEGGLSVRETEALARKAPNLSAGKSKGGRPPRVKDTDTQALESDLSSVLGLDVSIDHRGSTGTLTITYATLEQLDDLCNRLTRGI

Variants of: B1
Assay: one-hybrid fitness for binding parS DNA (scaled: cognate 1, non-cognate 0); higher = stronger binding
Conditions: with parS DNA site
Method in brief: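 Selection: bacterial one-hybrid in E. coli USO, HIS3 reporter with the site 19 bp from the promoter, 48 hours at 37°C on M9-minus-histidine plus 0.1 mM IPTG and 5 mM 3-AT. Libraries were Caulobacter ParB with four randomised specificity codons, sequenced on Illumina before and after selection. Fitness is the rescaled log change in variant-to-wild-type read ratio, anchored to the cognate and non-cognate sites.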

| Variant | one-hybrid fitness for binding parS DNA |
| --- | --- |
| TPAQ | ≤ 0.2 |
| CKSG | ≤ 0.2 |
| LRFF | ≤ 0.2 |
| RCPH | ≤ 0.2 |
| RCPS | 0.88 |
| RPPS | ≤ 0.2 |
| WVLG | ≤ 0.2 |
| AQAH | ≤ 0.2 |
| QPQI | ≤ 0.2 |
| RNLC | 0.736 |
| RNYN | 0.235 |
| RNYC | 0.719 |
| RNLR | ≤ 0.2 |
| RNIC | 0.523 |
| RNRC | 0.893 |
| RNPC | 0.358 |
| RNRH | ≤ 0.2 |
| RNLK | ≤ 0.2 |
| RNIP | ≤ 0.2 |
| RNRD | ≤ 0.2 |
| RNYD | ≤ 0.2 |
| VAHC | ≤ 0.2 |
| TAIS | ≤ 0.2 |
| PGSI | ≤ 0.2 |
| MKSG | ≤ 0.2 |

| Variant | one-hybrid fitness for binding parS DNA |
| --- | --- |
| AHRN | ≤ 0.2 |
| SQMR | ≤ 0.2 |
| IRKE | ≤ 0.2 |
| RNGK | ≤ 0.2 |
| RNSF | ≤ 0.2 |
| RNCY | 0.235 |
| RNCR | ≤ 0.2 |
| RNSC | 0.848 |
| RNGC | 0.769 |
| RNCC | 0.704 |
| RNSR | ≤ 0.2 |
| RNHQ | ≤ 0.2 |
| RNHC | 0.798 |
| RNGF | ≤ 0.2 |
| RNHY | 0.361 |
| QDYV | ≤ 0.2 |
| VSHT | ≤ 0.2 |
| KTMS | ≤ 0.2 |
| EVAF | ≤ 0.2 |
| RNQC | 0.82 |
| DNWC | ≤ 0.2 |
| RNWC | 0.569 |
| RNWR | ≤ 0.2 |
| RNQD | ≤ 0.2 |
| RNQN | 0.284 |

| Variant | one-hybrid fitness for binding parS DNA |
| --- | --- |
| TLDS | ≤ 0.2 |
| ARHI | ≤ 0.2 |
| RLKT | 0.799 |
| RLKK | ≤ 0.2 |
| RLVP | ≤ 0.2 |
| RLVT | 0.844 |
| RLKR | ≤ 0.2 |
| RLVD | ≤ 0.2 |
| PSIF | ≤ 0.2 |
| TTMY | ≤ 0.2 |
| IRGH | ≤ 0.2 |
| RNDT | 0.562 |
| RNNE | ≤ 0.2 |
| RNDF | ≤ 0.2 |
| RNNY | 0.434 |
| RNNT | 0.785 |
| RNET | 0.498 |
| PRSW | ≤ 0.2 |
| AEDR | ≤ 0.2 |
| SKLC | ≤ 0.2 |
| RKAA | 0.62 |
| NKAA | ≤ 0.2 |
| RKFA | 0.549 |
| DKAA | ≤ 0.2 |
| HLVN | ≤ 0.2 |

| Variant | one-hybrid fitness for binding parS DNA |
| --- | --- |
| EADC | ≤ 0.2 |
| RFLC | 0.85 |
| RFWC | 0.697 |
| DFLC | ≤ 0.2 |
| RFRC | 0.969 |
| RFWF | ≤ 0.2 |
| RFRP | ≤ 0.2 |
| RFQY | 0.462 |
| NFLC | ≤ 0.2 |
| RFWR | ≤ 0.2 |
| DFQC | ≤ 0.2 |
| DFRC | ≤ 0.2 |
| RFQC | 0.925 |
| SDQF | ≤ 0.2 |
| ENRG | ≤ 0.2 |
| CYNT | ≤ 0.2 |
| LSAC | ≤ 0.2 |
| TCKK | ≤ 0.2 |
| CTYA | ≤ 0.2 |
| TRDK | ≤ 0.2 |
| DFYC | ≤ 0.2 |
| DFHC | ≤ 0.2 |
| RFSD | ≤ 0.2 |
| DFSC | ≤ 0.2 |
| RFSC | 0.935 |

| Variant | one-hybrid fitness for binding parS DNA |
| --- | --- |
| RFYC | 0.867 |
| RFCC | 0.87 |
| RFYN | 0.357 |
| RFCD | ≤ 0.2 |
| NFHC | ≤ 0.2 |
| NFCC | ≤ 0.2 |
| RFHC | 0.925 |
| WVLH | ≤ 0.2 |
| GNCC | ≤ 0.2 |
| TRHF | ≤ 0.2 |
| VVNG | ≤ 0.2 |
| TLTV | ≤ 0.2 |
| PSGP | ≤ 0.2 |
| WTLF | ≤ 0.2 |
| RFKN | 0.441 |
| RFVH | ≤ 0.2 |
| RFVS | 0.892 |
| RFKS | 0.9 |
| RFKH | 0.252 |
| RFVD | ≤ 0.2 |
| VTDM | ≤ 0.2 |
| VYTF | ≤ 0.2 |
| PGDI | ≤ 0.2 |
| KILR | ≤ 0.2 |
| RKFN | 0.295 |

| Variant | one-hybrid fitness for binding parS DNA |
| --- | --- |
| RKAS | 0.832 |
| RKAP | ≤ 0.2 |
| RKFP | ≤ 0.2 |
| RKAD | ≤ 0.2 |
| RKFS | 0.927 |
| QHMA | ≤ 0.2 |
| SVPY | ≤ 0.2 |
| WRWT | ≤ 0.2 |
| FLPQ | ≤ 0.2 |
| WSPS | ≤ 0.2 |
| QVPW | ≤ 0.2 |
| RLAS | 1 |
| RLFN | 0.395 |
| RLFD | ≤ 0.2 |
| RLFS | 1.03 |
| RLAP | ≤ 0.2 |
| RLAH | ≤ 0.2 |
| HRSG | 0.277 |
| QDER | ≤ 0.2 |
| QMYS | ≤ 0.2 |
| YWTY | ≤ 0.2 |
| IAWK | ≤ 0.2 |
| PACN | ≤ 0.2 |
| RQVT | 0.678 |
| RQVH | ≤ 0.2 |

| Variant | one-hybrid fitness for binding parS DNA |
| --- | --- |
| RQVP | ≤ 0.2 |
| RQKQ | ≤ 0.2 |
| RQKF | 0.328 |
| RQKT | 0.819 |
| FSNE | ≤ 0.2 |
| TTGM | ≤ 0.2 |
| ILAP | ≤ 0.2 |
| ELIG | ≤ 0.2 |
| HFGL | ≤ 0.2 |
| DNSG | ≤ 0.2 |
| DNPA | ≤ 0.2 |
| RHIT | 0.581 |
| RHPT | 0.336 |
| RSPT | 0.372 |
| RSIT | 0.628 |
| RHIH | ≤ 0.2 |
| RPIT | ≤ 0.2 |
| RCIT | 0.78 |
| REIT | ≤ 0.2 |
| RGIT | 0.278 |
| YPCV | ≤ 0.2 |
| ALRC | ≤ 0.2 |
| TRWA | ≤ 0.2 |
| AHIG | ≤ 0.2 |
| RVWM | 0.344 |

| Variant | one-hybrid fitness for binding parS DNA |
| --- | --- |
| RVGM | 0.306 |
| RVSD | ≤ 0.2 |
| RVQK | ≤ 0.2 |
| RVQC | 0.983 |
| RVGF | 0.254 |
| RVQM | 0.278 |
| RVSC | 0.977 |
| RVSH | ≤ 0.2 |
| RVWY | 0.49 |
| RVWC | 0.963 |
| RVGC | 0.934 |
| PWHI | ≤ 0.2 |
| EAGG | ≤ 0.2 |
| TACV | ≤ 0.2 |
| YPGR | ≤ 0.2 |
| TVMC | ≤ 0.2 |
| GENW | ≤ 0.2 |
| CIYR | ≤ 0.2 |
| METI | ≤ 0.2 |
| RVYQ | ≤ 0.2 |
| RVLF | 0.259 |
| RVRH | 0.203 |
| RVCN | 0.438 |
| RVRP | ≤ 0.2 |
| RVLC | 0.958 |

| Variant | one-hybrid fitness for binding parS DNA |
| --- | --- |
| RVYC | 0.991 |
| RVRC | 0.851 |
| RVCC | 0.966 |
| RVLK | ≤ 0.2 |
| RVYM | 0.314 |
| RVCP | ≤ 0.2 |
| MFWG | ≤ 0.2 |
| QASK | ≤ 0.2 |
| RCDK | ≤ 0.2 |
| QSQF | ≤ 0.2 |
| PAVG | ≤ 0.2 |
| THLD | ≤ 0.2 |
| KYFM | ≤ 0.2 |
| RVHC | 0.965 |
| RVHM | 0.314 |
| RVHY | 0.481 |
| LVSM | ≤ 0.2 |
| LKVQ | ≤ 0.2 |
| LEMF | ≤ 0.2 |
| FCHS | ≤ 0.2 |
| SKPK | ≤ 0.2 |
| RSPC | 0.421 |
| RMIL | ≤ 0.2 |
| RMPP | ≤ 0.2 |
| RMPF | ≤ 0.2 |

| Variant | one-hybrid fitness for binding parS DNA |
| --- | --- |
| RMPC | 0.725 |
| RPPC | ≤ 0.2 |
| RCPC | 0.698 |
| RMIC | 0.926 |
| RMIM | 0.324 |
| EAKD | ≤ 0.2 |
| TVNA | ≤ 0.2 |
| CNTL | ≤ 0.2 |
| RLKN | 0.458 |
| RLVS | 1.03 |
| RLVH | 0.223 |
| RLVN | 0.4 |
| RLKD | ≤ 0.2 |
| RLKS | 0.851 |
| AHEK | ≤ 0.2 |
| MWPC | ≤ 0.2 |
| LAAP | ≤ 0.2 |
| QDYS | ≤ 0.2 |
| QTCI | ≤ 0.2 |
| PSAR | ≤ 0.2 |
| HTSF | ≤ 0.2 |
| AANC | ≤ 0.2 |
| RVIM | 0.261 |
| RVPR | ≤ 0.2 |
| RVIG | 0.904 |

| Variant | one-hybrid fitness for binding parS DNA |
| --- | --- |
| RVPQ | ≤ 0.2 |
| RVPG | 0.691 |
| RVIK | ≤ 0.2 |
| HAGS | ≤ 0.2 |
| VNPV | ≤ 0.2 |
| WRYW | ≤ 0.2 |
| TQTI | ≤ 0.2 |
| FACF | ≤ 0.2 |
| RMPD | ≤ 0.2 |
| RMPS | 0.889 |
| RMIS | 0.997 |
| RMIN | 0.327 |
| RMPN | 0.262 |
| RMID | ≤ 0.2 |
| FTGR | ≤ 0.2 |
| QRNV | ≤ 0.2 |
| PRGY | ≤ 0.2 |
| VCNT | ≤ 0.2 |
| KCVG | ≤ 0.2 |
| DLRC | ≤ 0.2 |
| PRLY | ≤ 0.2 |
| RWEA | 0.301 |
| RWEI | ≤ 0.2 |
| RWEC | 0.556 |
| RWEN | ≤ 0.2 |

| Variant | one-hybrid fitness for binding parS DNA |
| --- | --- |
| RWEG | 0.563 |
| RWEK | ≤ 0.2 |
| RWES | 0.712 |
| RWEM | ≤ 0.2 |
| RWEF | ≤ 0.2 |
| DQQE | ≤ 0.2 |
| CPRM | ≤ 0.2 |
| KRDI | ≤ 0.2 |
| DGLW | ≤ 0.2 |
| SLYE | ≤ 0.2 |
| NVQI | ≤ 0.2 |
| QQQV | ≤ 0.2 |
| WSWS | ≤ 0.2 |
| QFTQ | ≤ 0.2 |
| VLWE | ≤ 0.2 |
| PVLP | ≤ 0.2 |
| RYNH | ≤ 0.2 |
| RYNS | 0.872 |
| RYND | 0.213 |
| RYDD | ≤ 0.2 |
| RYDN | 0.407 |
| RYDS | 0.987 |
| EDLC | ≤ 0.2 |
| ANQD | ≤ 0.2 |
| TARG | ≤ 0.2 |

| Variant | one-hybrid fitness for binding parS DNA |
| --- | --- |
| KMSG | ≤ 0.2 |
| RYEP | ≤ 0.2 |
| RYEY | 0.434 |
| RYEK | ≤ 0.2 |
| RYEH | ≤ 0.2 |
| RYEC | 0.926 |
| RYEF | 0.236 |
| RYEM | 0.275 |
| RYEN | 0.348 |
| RYED | ≤ 0.2 |
| RYES | 0.975 |
| RYET | 0.772 |
| RYEG | 0.901 |
